# From PubChem BioAssay (NCATS)
# Records with an inconclusive call do not appear. Active and inactive are the calls of the source. The call rests on the fitted dose curve; in most records, active means well fitted curve in the direction sought with a large enough effect; inconclusive means small, poorly fitted or top-dose-only effect, or another doubt; inactive means no such curve, though single readings can be large; an effect the other way counts as inactive or inconclusive.
# Tests used:
# [1] = Quantitative High-Throughput drug screen in 47 multiple myeloma cell lines against the NCATS MIPE library collection: KMS12PE_JCRB cell viability assay (AID 1918972); further: nearly all actives have a fitted effect of over 30% in size
# Method in brief: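 CellTiter-Glo ATP luminescence gave viability after 48 h compound treatment at 37C of 500 multiple myeloma cells per well. Normalisation used DMSO-only wells as 100% and media-only wells as 0% viability; primary qHTS of approved and investigational drugs.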
# [2] = Quantitative High-Throughput drug screen in 47 multiple myeloma cell lines against the NCATS MIPE library collection: KMS20_JCRB cell viability assay (AID 1918973); further: nearly all actives have a fitted effect of over 45% in size
# Method in brief: (§1)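 Viability readout: CellTiter-Glo luminescence following 5 min room-temperature incubation with reagent. Prior exposure: 48 h, 37C, humidified 5% CO2, 500 cells per well.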
# [3] = Quantitative High-Throughput drug screen in 47 multiple myeloma cell lines against the NCATS MIPE library collection: KMS21BM_JCRB cell viability assay (AID 1918974); conditions: ATP luminescence, 48 h; viability: at 45.8 µM (top of the series)
# Method in brief: as §1
# [4] = Quantitative High-Throughput drug screen in 47 multiple myeloma cell lines against the NCATS MIPE library collection: KMS26_JCRB cell viability assay (AID 1918975); further: nearly all actives have a fitted effect of over 45% in size
# Method in brief: as §1
# [5] = Quantitative High-Throughput drug screen in 47 multiple myeloma cell lines against the NCATS MIPE library collection: MMM1_PLB cell viability assay (AID 1918976); further: nearly all actives have a fitted effect of over 35% in size
# Method in brief: (§2)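 ATP-based CellTiter-Glo luminescence after 48 h drug exposure (37 °C, 5% CO2) of 500 myeloma cells per well. DMSO-only wells set 100% viability, media-only wells 0%; MIPE 4.0 library added by pin tool.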
# [6] = Quantitative High-Throughput drug screen in 47 multiple myeloma cell lines against the NCATS MIPE library collection: MOLP8_DSMZ cell viability assay (AID 1918977); further: nearly all actives have a fitted effect of over 45% in size
# Method in brief: as §2
# [7] = Quantitative High-Throughput drug screen in 47 multiple myeloma cell lines against the NCATS MIPE library collection: NCIH929_DSMZ cell viability assay (AID 1918978); further: nearly all actives have a fitted effect of over 35% in size
# Method in brief: as §2
# [8] = Quantitative High-Throughput drug screen in 47 multiple myeloma cell lines against the NCATS MIPE library collection: MM1S_ATCC cell viability assay (AID 1918980); further: nearly all actives have a fitted effect of over 45% in size
# Method in brief: as §2
# [9] = Quantitative High-Throughput drug screen in 47 multiple myeloma cell lines against the NCATS MIPE library collection: MM1R_ATCC cell viability assay (AID 1918981); further: nearly all actives have a fitted effect of over 35% in size
# Method in brief: as §2
# [10] = Quantitative High-Throughput drug screen in 47 multiple myeloma cell lines against the NCATS MIPE library collection: OCIMY1_PLB cell viability assay (AID 1918979); further: nearly all actives have a fitted effect of over 35% in size
# Method in brief: as §2
# Potency means the concentration at half of the fitted maximal effect.
SMILES,Potency [1],Potency [2],Potency [3],Potency [4],Potency [5],Potency [6],Potency [7],Potency [8],Potency [9],Potency [10]
Cc1ccccc1-n1c(Cn2cnc3c(N)ncnc32)nc2cccc(C)c2c1=O,0.264 µM (active),0.296 µM (active),0.235 µM (active),2.96 µM (active),0.166 µM (active),0.0743 µM (active),0.0418 µM (active),0.526 µM (active),0.187 µM (active),–
C[C@@H]1O[C@@H](O[C@@H]2C=C3CC[C@@H]4[C@@H](CC[C@]5(C)[C@H](c6ccc(=O)oc6)CC[C@@]45O)[C@@]3(C)CC2)[C@H](O)[C@H](O)[C@H]1O,0.0074 µM (active),0.0187 µM (active),0.0264 µM (active),0.0418 µM (active),0.0264 µM (active),0.0296 µM (active),0.0469 µM (active),0.0296 µM (active),–,0.0166 µM (active)
Cc1c(C(=O)Nc2cccc(C(F)(F)F)c2)cc(-c2ccccc2)n1CCCN1CCOCC1,10.5 µM (active),16.6 µM (active),18.7 µM (active),11.8 µM (active),20.9 µM (active),20.9 µM (active),–,20.9 µM (active),–,–
COC[C@H]1OC(=O)c2coc3c2[C@@]1(C)C1=C(C3=O)[C@@H]2CC[C@H](O)[C@@]2(C)C[C@@H]1OC(C)=O,6.62 µM (active),5.26 µM (active),–,3.32 µM (active),1.05 µM (active),–,0.209 µM (active),2.35 µM (active),–,–
COCC1(CO)C(=O)C2CCN1CC2 (stereo not drawn),9.35 µM (active),0.296 µM (active),4.18 µM (active),0.662 µM (active),5.26 µM (active),0.59 µM (active),0.833 µM (active),0.264 µM (active),–,2.09 µM (active)
O=S(=O)(CC1CS1)c1ccc(Oc2ccccc2)cc1 (stereo not drawn),3.72 µM (active),14.8 µM (active),–,26.4 µM (active),16.6 µM (active),16.6 µM (active),16.6 µM (active),14.8 µM (active),16.6 µM (active),–
Cc1c(C(=O)c2cccc3ccccc23)c2cccc3c2n1[C@H](CN1CCOCC1)CO3,7.43 µM (active),18.7 µM (active),–,23.5 µM (active),23.5 µM (active),–,23.5 µM (active),–,–,–
O=c1cccc2n1CC1CNC[C@H]2C1,9.35 µM (active),11.8 µM (active),–,inactive,–,inactive,–,10.5 µM (active),inactive,inactive
CC(N[C@H]1C[C@H]1c1ccccc1)c1ccc2c(c1)OCCO2 (stereo partly drawn),inactive,0.001 µM (active),–,5.26 µM (active),–,–,inactive,–,inactive,inactive
C[C@]12Cc3cn[nH]c3C[C@@H]1CC[C@@H]1[C@H]2CC[C@@]2(C)[C@H]1CC[C@]2(C)O,inactive,inactive,–,–,23.5 µM (active),–,inactive,inactive,–,inactive
NC1CC1c1ccccc1 (stereo not drawn),inactive,inactive,–,inactive,–,inactive,inactive,inactive,–,inactive
N#C[C@H](O[C@@H]1O[C@H](CO[C@@H]2O[C@H](CO)[C@H](O)[C@H](O)[C@H]2O)[C@H](O)[C@H](O)[C@H]1O)c1ccccc1,7.43 µM (active),18.7 µM (active),–,20.9 µM (active),23.5 µM (active),–,23.5 µM (active),–,29.6 µM (active),20.9 µM (active)
CC(C)[C@]12O[C@@H]1[C@@H]1O[C@]13[C@]1(O[C@H]1C[C@@H]1C4=C(CC[C@@]13C)C(=O)OC4)[C@H]2O,inactive,inactive,inactive,inactive,inactive,inactive,inactive,inactive,–,inactive
Cc1ccccc1-n1c(Cn2ncc3c(N)ncnc32)nc2cccc(C)c2c1=O,0.148 µM (active),0.132 µM (active),–,–,inactive,–,0.332 µM (active),0.118 µM (active),16.6 µM (active),–
N=c1c2c(-c3ccccc3)c(-c3ccccc3)n(Cc3ccccc3)c2ncn1C1CCC(O)CC1 (stereo not drawn),2.64 µM (active),2.64 µM (active),–,26.4 µM (active),18.7 µM (active),–,1.32 µM (active),5.26 µM (active),–,–
c1ccc(CCCN2CCN(CCOC(c3ccccc3)c3ccccc3)CC2)cc1,inactive,13.2 µM (active),–,26.4 µM (active),18.7 µM (active),20.9 µM (active),23.5 µM (active),–,23.5 µM (active),23.5 µM (active)
CC[C@@]1(O)C(=O)OCc2c1cc1n(c2=O)Cc2cc3ccccc3nc2-1,0.132 µM (active),0.209 µM (active),–,2.35 µM (active),0.935 µM (active),0.132 µM (active),0.105 µM (active),0.0235 µM (active),–,0.418 µM (active)
